Measured values as given in PubChem BioAssay (NCATS).
Results filed as inconclusive are left out. A call without a number means that no potency is given here. Activity calls are given as the source filed them. Calls follow the shape of the dose curve; as a rule, active = well fitted cell-killing curve with a large enough effect; inconclusive = small, poorly fitted or top-dose-only effect; inactive = flat fitted curve, though single readings scatter.
Potency is read from the fitted curve at half-maximal effect.

Experiment: Vero cells viability qHTS for Zika virus inhibitors (AID 1347167)
Conditions: cytotoxicity counter-screen (Zika); series mostly up to 45.9 µM
Outline: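 To flag cytotoxic protease inhibitors, viability is measured by ATP-dependent luminescence (CellTiter Glo) after cells attached overnight receive compound for 24 to 48 hours in DMEM with 4% FBS.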
For `N[C@H](C(=O)O)c1ccc(O)cc1`, the Potency was “inactive”. With `CC(C)(O)c1ccccc1CC[C@@H](SCC1(CC(=O)O)CC1)c1cccc(/C=C/c2ccc3ccc(Cl)cc3n2)c1` the Potency was “inactive”. With `Cc1cc(C(C#N)c2ccc(Cl)cc2)c(Cl)cc1NC(=O)c1cc(I)cc(I)c1O` (stereo not drawn) the Potency was 13.1 µM (active).
